Measured values: PubChem BioAssay (Tox21)
Results filed as inconclusive are left out. Calls of active or inactive are those of the source. Unless noted, calls come from the whole dose curve.

Columns and labels:
[1] = biological target: Peroxisome proliferator-activated receptor delta (Homo sapiens) (UniProt Q03181); assay: qHTS assay to identify small molecule agonists of the peroxisome proliferator-activated receptor delta (PPARd) signaling pathway (AID 743212); note: % is set by controls: 0 for no effect and ±100 for the full control effect
Sequence of Peroxisome proliferator-activated receptor delta (Homo sapiens) (Q03181 whole entry, looked up): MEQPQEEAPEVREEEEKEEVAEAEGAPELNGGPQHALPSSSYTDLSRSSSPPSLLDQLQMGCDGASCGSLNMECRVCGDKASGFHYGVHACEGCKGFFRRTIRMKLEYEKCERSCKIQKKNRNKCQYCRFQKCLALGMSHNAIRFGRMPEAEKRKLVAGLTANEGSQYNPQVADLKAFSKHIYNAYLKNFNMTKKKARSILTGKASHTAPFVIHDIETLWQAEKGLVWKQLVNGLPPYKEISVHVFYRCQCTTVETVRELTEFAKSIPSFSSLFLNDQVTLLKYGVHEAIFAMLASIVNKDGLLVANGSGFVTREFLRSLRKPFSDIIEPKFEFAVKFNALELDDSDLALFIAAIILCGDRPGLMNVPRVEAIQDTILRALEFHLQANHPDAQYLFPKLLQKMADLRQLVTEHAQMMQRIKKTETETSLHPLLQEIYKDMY
Outline: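 Beta-lactamase reporter readout: a ratiometric FRET signal from the LiveBLAzer substrate after 2 h at room temperature. Compound exposure at 37 °C in PPARδ-bla HEK293H cells driven by an upstream activator sequence.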

[2] = qHTS assay to identify small molecule antagonists of the peroxisome proliferator-activated receptor delta (PPARd) signaling pathway - cell viability counter screen (AID 743213; active = well fitted curve in the direction sought with a large enough effect in the repeat runs; an effect the other way counts as inactive or inconclusive; note: % is set by controls: 0 for no effect and ±100 for the full control effect; nearly all actives have a fitted effect of over 50% in size)
Outline: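 PPARd-bla HEK293H cells (3000/well) got compound plus 300 nM L165041 agonist for 17 h at 37 C. Viability in the same wells came from CellTiter-Glo luminescence after 30 min at room temperature.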

[3] = biological target: Peroxisome proliferator-activated receptor delta (Homo sapiens) (UniProt Q03181); assay: qHTS assay to identify small molecule antagonists of the peroxisome proliferator-activated receptor delta (PPARd) signaling pathway (AID 743215; active = well fitted inhibition curve with a large enough effect in the signal ratio in the repeat runs, not every such curve was filed as active; the % refers to the signal ratio;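 note: cells stimulated with agonist L165041 at 300 nM final during compound exposure; series mostly up to about 62 µM; % is set by controls: 0 for no effect and ±100 for the full control effect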)
Outline: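 HEK293H GeneBLAzer PPARd UAS-bla reporter cells; cpd + L165041 300 nM final, 17 h 37 C; LiveBLAzer B/G FRET substrate 2 h RT; fluorescence intensity read-out. Antagonist mode.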

[4] = biological target: Bile acid receptor (Homo sapiens) (UniProt Q96RI1); assay: qHTS assay to identify small molecule antagonists of the farnesoid-X-receptor (FXR) signaling pathway (AID 743217; active = well fitted inhibition curve with a large enough effect in the signal ratio in the repeat runs, not every such curve was filed as active; the % refers to the signal ratio; note: % is set by controls: 0 for no effect and ±100 for the full control effect)
Sequence of Bile acid receptor (Homo sapiens) (Q96RI1 whole entry, looked up): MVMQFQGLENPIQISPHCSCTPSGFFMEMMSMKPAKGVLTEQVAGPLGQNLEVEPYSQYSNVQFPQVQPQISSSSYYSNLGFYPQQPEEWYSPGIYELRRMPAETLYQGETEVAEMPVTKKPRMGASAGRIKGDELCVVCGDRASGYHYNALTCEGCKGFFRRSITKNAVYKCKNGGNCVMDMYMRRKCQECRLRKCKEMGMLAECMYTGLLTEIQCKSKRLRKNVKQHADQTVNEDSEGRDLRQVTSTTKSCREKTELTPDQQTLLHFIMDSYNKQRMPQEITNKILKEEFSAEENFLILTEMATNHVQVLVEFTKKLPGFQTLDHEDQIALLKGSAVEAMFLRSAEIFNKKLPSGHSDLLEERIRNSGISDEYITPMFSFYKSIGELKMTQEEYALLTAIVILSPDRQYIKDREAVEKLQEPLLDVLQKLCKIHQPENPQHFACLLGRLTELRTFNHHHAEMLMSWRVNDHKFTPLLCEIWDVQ
Outline: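 Read-out: beta-lactamase FRET fluorescence (LiveBLAzer B/G substrate, 2 h, room temperature) in GeneBLAzer FXR-UAS-bla HEK 293T cells. Compounds were co-dosed with 50 uM chenodeoxycholic acid (final) and incubated 16 h at 37 °C.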

[5] = qHTS assay to identify small molecule agonists of the farnesoid-X-receptor (FXR) signaling pathway - cell viability counter screen (AID 743218; active = well fitted curve in the direction sought with a large enough effect in the repeat runs; an effect the other way counts as inactive or inconclusive; note: % is set by controls: 0 for no effect and ±100 for the full control effect; nearly all actives have a fitted effect of over 45% in size)
Outline: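 Luminescence from CellTiter-Glo, read after 30 min at RT, reports viability of GeneBLAzer FXR-UAS-bla HEK 293T cells treated 16 h with compounds in the wells used for the beta-lactamase reporter.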

[6] = biological target: Bile acid receptor (Homo sapiens) (UniProt Q96RI1); assay: qHTS assay to identify small molecule agonists of the farnesoid-X-receptor (FXR) signaling pathway (AID 743220; active = well fitted activation curve with a large enough effect in the signal ratio in the repeat runs, not every such curve was filed as active; the % refers to the signal ratio; note: % is set by controls: 0 for no effect and ±100 for the full control effect)
Outline: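 FXR-UAS-bla HEK 293T cells carrying a UAS-driven beta-lactamase reporter were plated for 5 h at 37C/5% CO2, then exposed to DMSO-dissolved Tox21 10K compounds for 16 h at 37C. A LiveBLAzer B/G FRET substrate was loaded for 2 h at room temperature before fluorescence reading.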

[7] = biological target: Vitamin D3 receptor (Homo sapiens) (UniProt P11473); assay: qHTS assay to identify small molecule agonists of the vitamin D receptor (VDR) signaling pathway (AID 743222); note: % is set by controls: 0 for no effect and ±100 for the full control effect
Sequence of Vitamin D3 receptor (Homo sapiens) (P11473 whole entry, looked up): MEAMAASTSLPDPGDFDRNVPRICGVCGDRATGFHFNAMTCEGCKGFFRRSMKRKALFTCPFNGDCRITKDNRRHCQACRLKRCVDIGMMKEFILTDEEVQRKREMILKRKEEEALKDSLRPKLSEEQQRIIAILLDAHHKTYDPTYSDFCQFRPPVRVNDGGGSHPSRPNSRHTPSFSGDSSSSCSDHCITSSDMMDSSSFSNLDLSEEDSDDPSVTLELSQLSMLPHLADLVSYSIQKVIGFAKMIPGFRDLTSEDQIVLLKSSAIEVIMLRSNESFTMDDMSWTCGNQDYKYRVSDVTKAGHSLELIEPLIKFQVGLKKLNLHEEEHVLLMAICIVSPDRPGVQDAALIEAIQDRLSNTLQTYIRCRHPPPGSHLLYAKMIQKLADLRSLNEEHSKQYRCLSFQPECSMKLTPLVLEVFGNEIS
Outline: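 Beta-lactamase reporter readout (LiveBLAzer B/G FRET, 2 h RT) in VDR-bla cells after 16 h compound treatment at 37C, 5% CO2; cells pre-incubated 4 h before pin transfer of DMSO solutions.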

[8] = biological target: Vitamin D3 receptor (Homo sapiens) (UniProt P11473); assay: qHTS assay to identify small molecule antagonists of the vitamin D receptor (VDR) signaling pathway (AID 743223; active = well fitted inhibition curve with a large enough effect in the signal ratio in the repeat runs, not every such curve was filed as active; the % refers to the signal ratio; note: % is set by controls: 0 for no effect and ±100 for the full control effect)
Outline: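 Reporter line VDR-bla; stimulus 1alpha,25-(OH)2 vitamin D3, 3 nM final; compound co-addition, 16 h 37C/5% CO2; LiveBLAzer B/G substrate 2 h RT; fluorescence intensity.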

[9] = qHTS assay to identify small molecule antagonists of the vitamin D receptor (VDR) signaling pathway - cell viability counter screen (AID 743225; active = well fitted curve in the direction sought with a large enough effect in the repeat runs; an effect the other way counts as inactive or inconclusive; note: % is set by controls: 0 for no effect and ±100 for the full control effect; nearly all actives have a fitted effect of over 50% in size)
Outline: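 Parallel cytotoxicity test: VDR-UAS-bla HEK 293T, 3 nM (final) 1-alpha,25-dihydroxyvitamin D3 with test compound, 16 h, 37C. Endpoint is CellTiter-Glo luminescence in the same wells.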

[10] = qHTS assay to identify small molecule agonists of the NFkB signaling pathway - cell viability counter screen (AID 1159515); note: series mostly up to about 61 µM; % is set by controls: 0 for no effect and ±100 for the full control effect; nearly all actives have a fitted effect of over 55% in size
Outline: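 ME-180 NFkB-bla cells, 2,000/well; overnight attach; compound 5 hr, 37 C/5% CO2; LiveBLAzer substrate 1.5 hr RT; then CellTiter-Glo in same wells, 30 min RT, luminescence read.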

[11] = qHTS assay to identify small molecule agonists of the endoplasmic reticulum stress response signaling pathway (AID 1159516; active = well fitted activation curve with a large enough effect in the signal ratio in the repeat runs, not every such curve was filed as active; the % refers to the signal ratio; note: % is set by controls: 0 for no effect and ±100 for the full control effect)
Outline: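 HeLa ESRE-bla reporter line; cpd 5 h, 37 C/5% CO2; LiveBLAzer B/G FRET substrate 2 h RT; ex 405, em 460/530 nm.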

[12] = qHTS assay to identify small molecule agonists of the endoplasmic reticulum stress response signaling pathway - cell viability counter screen (AID 1159517);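 note: HeLa cells carrying an ER stress response element beta-lactamase reporter; series mostly up to about 61 µM; % is set by controls: 0 for no effect and ±100 for the full control effect; nearly all actives have a fitted effect of over 50% in size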
Outline: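 ESRE-bla HeLa cells (1,500/well) were plated overnight at 37 C and exposed to compounds for 5 hr. After the 2 hr beta-lactamase substrate read, CellTiter-Glo went into the same wells, and luminescence was read after 30 min at room temperature.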

[13] = qHTS assay to identify small molecule antagonists of the retinoid-related orphan receptor gamma (ROR-gamma) signaling pathway - cell viability counter screen (AID 1159520; active = well fitted curve in the direction sought with a large enough effect in the repeat runs; an effect the other way counts as inactive or inconclusive; note: % is set by controls: 0 for no effect and ±100 for the full control effect; nearly all actives have a fitted effect of over 50% in size)
Outline: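 Cytotoxicity was read from cellular ATP (CellTiter-Glo luminescence) after 16 hr at 37 C with 1 uM doxycycline induction. The inducer was added 2 hr after compound transfer to Tet-on ROR gamma CHO cells.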

[14] = biological target: Nuclear receptor ROR-gamma (Homo sapiens) (UniProt P51449); assay: qHTS assay to identify small molecule antagonists of the retinoid-related orphan receptor gamma (ROR-gamma) signaling pathway (AID 1159521; active = well fitted curve in the direction sought with a large enough effect in the repeat runs; an effect the other way counts as inactive or inconclusive)
Outline: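 Decreased RORE-driven luciferase luminescence indicates antagonism. Tet-on RORγ CHO cells received compound, then 1 uM final doxycycline 2 h later; signal read after 16 h incubation.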

[15] = qHTS assay to identify small molecule agonists of the AP-1 signaling pathway - cell viability counter screen (AID 1159525); note: nearly all actives have a fitted effect of over 55% in size
Outline: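 Intracellular ATP by Cell Titer Glo luminescence (30 min, RT) in the same ME-180 AP-1-bla wells after the 5 h compound exposure at 37 °C. Normalised to tetra n-octyl ammonium bromide and DMSO controls.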

[16] = qHTS assay to identify small molecule agonists of the AP-1 signaling pathway (AID 1159526); note: % is set by controls: 0 for no effect and ±100 for the full control effect
[17] = biological target: Retinoic acid receptor RXR-alpha (Homo sapiens) (UniProt P19793); assay: qHTS assay to identify small molecule agonists of the RXR signaling pathway (AID 1159527); note: % is set by controls: 0 for no effect and ±100 for the full control effect; nearly all actives have a fitted effect of over 35% in size
Sequence of Retinoic acid receptor RXR-alpha (Homo sapiens) (P19793 whole entry, looked up): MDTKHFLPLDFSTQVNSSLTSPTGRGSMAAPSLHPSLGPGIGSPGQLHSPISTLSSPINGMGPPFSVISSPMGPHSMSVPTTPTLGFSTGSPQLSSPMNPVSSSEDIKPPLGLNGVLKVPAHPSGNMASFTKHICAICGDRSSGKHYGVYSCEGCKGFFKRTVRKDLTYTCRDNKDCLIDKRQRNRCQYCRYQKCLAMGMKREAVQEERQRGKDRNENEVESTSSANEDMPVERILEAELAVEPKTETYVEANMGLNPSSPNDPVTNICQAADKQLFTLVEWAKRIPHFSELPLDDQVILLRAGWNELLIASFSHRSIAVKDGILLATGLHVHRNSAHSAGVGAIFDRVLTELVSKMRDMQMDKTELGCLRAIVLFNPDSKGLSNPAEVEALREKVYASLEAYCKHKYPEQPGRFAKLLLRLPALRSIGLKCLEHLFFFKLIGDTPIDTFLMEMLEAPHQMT
Outline: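 16 hr incubation of compound-treated RXR-alpha-UAS-bla HEK 293T cells (2% charcoal-stripped FBS, 37 C) preceded a 2 hr room-temperature LiveBLAzer FRET substrate step and blue/green fluorescence measurement.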

[18] = qHTS assay to identify small molecule agonists of the RXR signaling pathway - cell viability counter screen (AID 1159529; active = well fitted curve in the direction sought with a large enough effect in the repeat runs; an effect the other way counts as inactive or inconclusive)
Outline: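 In this parallel viability measure, GeneBLAzer RXR-alpha HEK 293T cells (2% charcoal-stripped FBS) were given a 5 hr preincubation, treated with compounds 16 hr at 37 C, and read by CellTiter-Glo luminescence.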

[19] = qHTS assay to identify small molecule antagonists of the farnesoid-X-receptor (FXR) signaling pathway - cell viability counter screen (AID 743221; active = well fitted cell-killing curve with a large enough effect in the repeat runs, not every such curve was filed as active)
Outline: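 After a 5 h settling period, FXR-bla HEK 293T cells receive compound and chenodeoxycholic acid (50 uM final) and incubate 16 h at 37 C; CellTiter-Glo luminescence, read after 30 min at room temperature, reports cell viability.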

[20] = qHTS assay to identify small molecule agonists of the vitamin D receptor (VDR) signaling pathway - cell viability counter screen (AID 743224; active = well fitted curve in the direction sought with a large enough effect in the repeat runs; an effect the other way counts as inactive or inconclusive)
Outline: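 Cytotoxicity counter screen: VDR-bla cells, 16 h compound exposure at 37C, 5% CO2; CellTiter-Glo luminescence, 30 min RT, same wells as bla read.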

CN(C)c1cc(NC(=O)CNC(C)(C)C)c(O)c2c1C[C@H]1C[C@H]3[C@H](N(C)C)C(=O)C(C(N)=O)=C(O)[C@@]3(O)C(=O)C1=C2O
inactive: outcome [1] | outcome [2] | outcome [3] | outcome [4] | outcome [5] | outcome [6] | outcome [7] | outcome [8] | outcome [9] | outcome [10] | Potency [11] | outcome [12] | outcome [13] | outcome [14] | outcome [15] | Potency [16] | Potency [17] | Potency [18]

Nc1ccc(C(=O)NCC(=O)O)cc1
inactive: outcome [1] | outcome [2] | outcome [3] | outcome [5] | outcome [19] | outcome [7] | outcome [8] | outcome [20] | outcome [9] | outcome [10] | Potency [11] | outcome [12] | outcome [13] | outcome [14] | outcome [15] | Potency [16] | Potency [17] | Potency [18]

COC(=O)/C=C(\C)CCC=C(C)C
inactive: outcome [1] | outcome [2] | outcome [3] | outcome [5] | outcome [19] | outcome [7] | outcome [8] | outcome [10] | Potency [11] | outcome [12] | outcome [13] | outcome [14] | outcome [15] | Potency [16] | Potency [17] | Potency [18]

C[C@@H]1NC(=O)[C@@H](N)CNC(=O)[C@H](C2CCNC(N)=N2)NC(=O)/C(=C/NC(N)=O)NC(=O)[C@H](CNC(=O)C[C@@H](N)CCCN)NC1=O (some centres undefined)
inactive: activation [1] 1.73% [at 0.55 µM] | viability change, negative = cytotoxic [2] 5.77% [at 0.575 µM] | ratio activity, negative = inhibition [3] 1.43% [at 0.575 µM] | viability change, negative = cytotoxic [5] -0.66% [at 0.55 µM] | activity change, negative = cytotoxicity [19] 2.18% [at 0.55 µM] | activation [7] 3.13% [at 0.554 µM] | activity change, negative = inhibition [8] 8.64% [at 0.628 µM] | activity change, negative = cytotoxicity [20] -2.65% [at 0.55 µM] | viability change, negative = cytotoxic [9] 3.48% [at 0.628 µM] | activity, negative = cytotoxic [10] 1.55% [at 0.628 µM] | activation [11] 0.164% [at 0.628 µM] | activity change, negative = cytotoxicity [12] 13.9% [at 0.628 µM] | activity, negative = cytotoxicity [13] 1.69% [at 0.349 µM] | activity change, negative = inhibition [14] 9.3% [at 0.35 µM] | viability change, negative = cytotoxic [15] 0.985% [at 0.29 µM] | activation [16] -1.11% [at 0.29 µM] | activation [17] 5.99% [at 0.29 µM] | activity change, negative = cytotoxicity [18] 9.35% [at 0.29 µM]

O=P(O)(O)C(O)(Cc1cccnc1)P(=O)(O)O
inactive: outcome [1] | outcome [2] | outcome [3] | outcome [4] | outcome [5] | outcome [6] | outcome [19] | outcome [7] | outcome [8] | outcome [20] | outcome [9] | outcome [10] | Potency [11] | outcome [12] | outcome [13] | outcome [14] | outcome [15] | Potency [16] | Potency [17] | Potency [18]

COc1cc(NS(=O)(=O)c2ccc(N)cc2)ncn1
inactive: outcome [1] | outcome [2] | outcome [3] | outcome [5] | outcome [19] | outcome [10] | Potency [11] | outcome [12] | outcome [13] | outcome [14] | outcome [15] | Potency [16] | Potency [17] | Potency [18]

CCCCCCCCCCCBr
inactive: outcome [1] | outcome [2] | outcome [3] | outcome [4] | outcome [5] | outcome [6] | outcome [19] | outcome [7] | outcome [8] | outcome [20] | outcome [9] | outcome [10] | Potency [11] | outcome [12] | outcome [13] | outcome [14] | outcome [15] | Potency [16] | Potency [17] | Potency [18]
